DT40 TDP1 CPT – DT40-hTDP1 cell growth loss with CPT; chicken DT40 Tdp1-/-;hTDP1 cells + 20 nM CPT, ATP luminescence, 48 h; Potency, µM (highest dose often 46.2 µM), for inactives: top-dose activity change, negative = growth inhibition, hits mostly inhibitors; actives 12% (n = 420,000); note: potency is the fitted concentration of half-maximal effect; nearly all actives have a fitted effect of over 55% in size
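Cell growth measured by CellTiter-Glo luminescence after a minimum 48 h, 37 C compound exposure with 20 nM CPT in Tdp1-knockout DT40 cells stably expressing hTDP1, seeded 400/well; qHTS titration format.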
IL-1B inflam inh – blocks inflammasome-driven IL-1 beta release; actives 4.7% (n = 360,000); AID 743279; THP-1 LPS/ATP IL-1B secretion, AlphaLISA, 16 h; active compounds read low; activity change, % at 57.5 µM; in the data active = activity change below about -50%; inconclusive = mostly about -30% to -49%
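THP-1 cells pretreated 1 hr with compounds (up to 57.5 uM final), then stimulated with LPS (250 ng/mL final) plus ATP (1.25 mM final); secreted IL-1B measured by AlphaLISA after 16 hr, decreased signal indicating inhibition.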
TDP1 cell noCPT – qHTS for Inhibitors of human tyrosyl-DNA phosphodiesterase 1 (TDP1): qHTS in cells in absence of CPT; Potency, µM (series often up to 46.2 µM), inactives show at the top dose activity change, negative = growth inhibition, most hits filed as inhibitors; actives 15% (n = 420,000); DT40 Tdp1-/- hTDP1 cells, no CPT, ATP luminescence, 48 h; note: potency is the fitted concentration of half-maximal effect; nearly all actives have a fitted effect of over 55% in size
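Luminescent ATP content (CellTiter-Glo) served as the growth readout. Knockout chicken DT40 cells expressing human TDP1 were exposed to compounds without camptothecin for a minimum 48 hr at 37 °C.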
HT1080 IDH1KD tx – HT-1080 IDH1 knockdown cell toxicity (counter line); HT-1080 IDH1 knockdown viability, ATP luminescence, 48 h; Potency, µM (doses to about 46.1 µM), without a hit: top-dose activity, negative = toxicity, most hits filed as cytotoxic; actives 2% (n = 360,000); AID 686971;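 note: potency is the fitted concentration of half-maximal effect; 0% = DMSO wells and -100% = cell-free medium wells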
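IDH1KD HT-1080 cells, 750/well, RPMI + 5% FBS; compound pinned after 2 h settling; 48 h, 37 °C; CellTiter-Glo luminescence; % activity normalised to DMSO and no-cell wells; curves fitted, classed by r2 and efficacy.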
ALOX12 inh – blocks human arachidonate 12S-lipoxygenase | actives 1.1% (n = 580,000) | Potency, µM (top dose mostly 108 µM), for the others: at the top dose activity change, negative = inhibition, usual class: inhibitors | AID 1671190 | purified 12hLO, xylenol orange hydroperoxide absorbance; note: potency is the fitted concentration of half-maximal effect
Target sequence (P18054 whole entry, looked up): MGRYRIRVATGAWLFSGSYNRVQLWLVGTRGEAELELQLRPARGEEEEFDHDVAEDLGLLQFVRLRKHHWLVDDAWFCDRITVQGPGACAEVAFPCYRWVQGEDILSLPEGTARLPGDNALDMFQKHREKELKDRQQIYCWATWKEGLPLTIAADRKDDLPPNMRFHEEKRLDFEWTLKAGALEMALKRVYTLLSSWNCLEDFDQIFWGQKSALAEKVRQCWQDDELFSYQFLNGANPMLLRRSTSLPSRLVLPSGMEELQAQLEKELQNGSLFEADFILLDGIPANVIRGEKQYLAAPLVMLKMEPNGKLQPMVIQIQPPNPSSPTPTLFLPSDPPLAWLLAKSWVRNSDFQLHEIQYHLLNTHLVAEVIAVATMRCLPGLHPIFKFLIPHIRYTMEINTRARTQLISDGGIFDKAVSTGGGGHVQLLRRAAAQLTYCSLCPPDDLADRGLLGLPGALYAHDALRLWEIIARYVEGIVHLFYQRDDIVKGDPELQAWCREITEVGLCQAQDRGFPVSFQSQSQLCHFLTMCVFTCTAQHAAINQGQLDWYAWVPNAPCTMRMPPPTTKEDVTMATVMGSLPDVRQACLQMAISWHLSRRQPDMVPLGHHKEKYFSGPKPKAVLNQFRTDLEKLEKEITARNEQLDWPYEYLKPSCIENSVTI
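Hydroperoxide product was detected by ferrous iron/xylenol orange as the 573 to 405 nm absorbance ratio. Arachidonic acid at 40 uM (final) was turned over for 30 min at room temperature by 150 nM human 12hLO, pH 7.0 Hepes buffer, after 15 min compound preincubation.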
HT1080-NT tox – kills 2HG-producing HT-1080-NT fibrosarcoma cells | HT-1080-NT fibrosarcoma viability, CellTiter-Glo ATP luminescence, 48 h | Potency, µM (highest dose often 46.1 µM), for the others: at the highest dose activity, negative = less viability, usual class: cytotoxic | actives 1.6% (n = 360,000) | AID 686970;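 note: NT is the 2HG producing partner of a matched IDH1 knockdown line; potency is the fitted concentration of half-maximal effect; 0% = DMSO-treated cells and -100% = media-only wells without cells; nearly all actives have a fitted effect of over 55% in size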
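Compounds were tested in concentration-response format on HT-1080-NT cells for 48 hours at 37 degrees C. Cell viability came from CellTiter-Glo luminescence; curves were classified by r2, response magnitude and activity.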
Numbers without * were called inactive; ! = a repeat was not active; [ ] = remark or other dose. Many of the other results were omitted from the sample, so hits are more common in it than they were. Unless noted, calls come from the whole dose curve; as a rule, active = well fitted curve in the direction sought with a large enough effect; inconclusive = small, poorly fitted or top-dose-only effect, or another doubt; inactive = no such curve, though single readings can be large; an effect the other way counts as inactive or inconclusive. Unless noted, % is set by controls: 0 for no effect and ±100 for the full control effect.

`COCC(=O)N(C1CCOCC1)C1CCN(C(=O)Cc2ccc(C)cc2)CC1` gave ALOX12 inh 46.5%.
COCCn1cnc2c1c(=O)n(Cc1ccccc1)c(=O)n2CC(C)C was read as ALOX12 inh -0.9%.
`S=C1NC(c2ccccc2)N2C(=S)NC(c3ccccc3)N12` (stereo not drawn) gave DT40 TDP1 CPT 2.2%, IL-1B inflam inh -6.6, TDP1 cell noCPT -20.5%, HT1080 IDH1KD tx 10.9%, ALOX12 inh 15.8µM* and HT1080-NT tox 13.6%.
`C=CC1(C)CN(Cc2ccco2)S(=O)(=O)c2c(F)cccc2O1` (stereo not drawn) gave DT40 TDP1 CPT 18.4µM*, IL-1B inflam inh -1.7, TDP1 cell noCPT inconclusive, HT1080 IDH1KD tx 9.8%, ALOX12 inh -22.7% and HT1080-NT tox 13.7%.
Screening Cc1ccnc(NC(=O)c2cnc3ccccc3n2)c1 returned ALOX12 inh 20.0%.
`CCCn1c(=N)n(CC(=O)c2cccs2)c2ccccc21` gave DT40 TDP1 CPT inconclusive, IL-1B inflam inh -18.7, TDP1 cell noCPT inconclusive, HT1080 IDH1KD tx -1.3%, ALOX12 inh 15.6% and HT1080-NT tox 8.6%.
Screening O=C1c2ccccc2C(c2nnnn2-c2ccc3c(c2)OCCO3)N1CCc1ccccc1F (stereo not drawn) returned DT40 TDP1 CPT 14.6µM*, IL-1B inflam inh 9.4, TDP1 cell noCPT inconclusive, HT1080 IDH1KD tx 0.2%, ALOX12 inh -26.9% and HT1080-NT tox -10.2%.
For O=C(CCc1ccccc1)NCCc1c[nH]c2ccccc12 the results were ALOX12 inh 7.7%.
For OC(c1cccc(Cl)c1)c1nc(-c2csc3ccccc23)cs1 (stereo not drawn) the results were DT40 TDP1 CPT 14.6µM*, IL-1B inflam inh 13.1, TDP1 cell noCPT inconclusive, HT1080 IDH1KD tx inconclusive, ALOX12 inh -4.5% and HT1080-NT tox inconclusive.
`Nc1nnc(CC(=O)N/N=C/c2cccc([N+](=O)[O-])c2)s1` gave DT40 TDP1 CPT -5.5%, IL-1B inflam inh -12.5, TDP1 cell noCPT -6.7%, HT1080 IDH1KD tx -0.7%, ALOX12 inh -2.7% and HT1080-NT tox -1.0%.
CN(C)S(=O)(=O)c1ccc(C(=O)/C=C/c2cccnc2)cc1 was read as DT40 TDP1 CPT 8.2µM*, IL-1B inflam inh -4.1, TDP1 cell noCPT 20.6µM*, HT1080 IDH1KD tx -17.1%, ALOX12 inh -25.2% and HT1080-NT tox -2.0%.
Screening COc1ccccc1C(C)NCC(=O)c1c(C)[nH]c2ccccc12 (stereo not drawn) returned DT40 TDP1 CPT 11.2µM* and TDP1 cell noCPT 17.8µM*.
`COCCCNCCCCOc1cccc(Br)c1` gave DT40 TDP1 CPT inconclusive, IL-1B inflam inh -20.8, TDP1 cell noCPT inconclusive, HT1080 IDH1KD tx 3.5%, ALOX12 inh -10.4% and HT1080-NT tox -3.2%.
CCOc1ccc(NC(=O)CC2C(=O)N(CC)C(=S)N2CCN2CCOCC2)cc1 (stereo not drawn) was read as DT40 TDP1 CPT inconclusive, IL-1B inflam inh 1.2, TDP1 cell noCPT inconclusive, HT1080 IDH1KD tx 9.8%, ALOX12 inh -1.6% and HT1080-NT tox -1.0%.
COc1cccc(C(=O)NC2CCN(c3cc(-c4ccc(Cl)cc4)[nH]n3)CC2)c1OC was read as ALOX12 inh 29.0%.
Screening O=C(C1CC1)N1CCc2cc(Br)cc(S(=O)(=O)Nc3ccc(C(F)(F)F)cc3)c21 returned DT40 TDP1 CPT 18.4µM*, TDP1 cell noCPT 16.4µM* and ALOX12 inh -57.9%.
For Cc1ccc(N2CCN(C(=O)c3cc(C(=O)c4ccccc4C)c[nH]3)CC2)c(C)c1 the results were DT40 TDP1 CPT inconclusive, IL-1B inflam inh inconclusive, TDP1 cell noCPT 23.1µM*, HT1080 IDH1KD tx 5.1%, ALOX12 inh -13.3% and HT1080-NT tox 9.5%.
N#Cc1cccc(Oc2ccc(C(=O)OCC(=O)c3ccccc3)cc2)c1C#N was read as ALOX12 inh 1.7%.
CN(c1ccc(OCC(=O)N2CCN(c3ccc(F)cc3)CC2)cc1)S(=O)(=O)c1cccs1 was read as DT40 TDP1 CPT inconclusive, IL-1B inflam inh -20.9, TDP1 cell noCPT 25.9µM*, HT1080 IDH1KD tx -24.9%, ALOX12 inh inconclusive and HT1080-NT tox -15.5%.
`Fc1cccc(NC(=S)Nc2cccc3ccccc23)c1` gave DT40 TDP1 CPT -9.7%, IL-1B inflam inh 28.3, TDP1 cell noCPT 6.2%, HT1080 IDH1KD tx -5.3%, ALOX12 inh inconclusive and HT1080-NT tox 5.2%.
CN(C)c1ccc(C=c2c3ccccc3n3c2cc(-c2ccccc2)[n+]3C)cc1 was read as DT40 TDP1 CPT 0.581µM*, IL-1B inflam inh -102.0*, TDP1 cell noCPT 0.366µM*, HT1080 IDH1KD tx 20.6µM*, ALOX12 inh 39.8µM* and HT1080-NT tox inconclusive.
O=C(CNC(=O)c1ccccc1)OCc1cc(=O)oc2cc(O)ccc12 was read as ALOX12 inh 0.1%.
Screening COc1ccc(OC)c(CCNC(=O)CCn2c(=O)c3cccn3c3cccnc32)c1 returned DT40 TDP1 CPT inconclusive, TDP1 cell noCPT 16.4µM* and ALOX12 inh -23.3%.
`CC(NC(=O)CNC(=O)OCc1ccccc1)C(N)=O` (stereo not drawn) gave ALOX12 inh -19.8%.
Screening O=C(Nc1ccc(-c2nnc3n2CCCCC3)cc1)c1cc2ccccc2o1 returned DT40 TDP1 CPT inconclusive, IL-1B inflam inh -199.3*, TDP1 cell noCPT inconclusive, HT1080 IDH1KD tx -5.9%, ALOX12 inh -18.8% and HT1080-NT tox 0.3%.
For Cc1ncc(-c2ccc(F)cc2)c(C2CCCN(Cc3cccc(O)c3)C2)n1 (stereo not drawn) the results were DT40 TDP1 CPT inconclusive, TDP1 cell noCPT 20.6µM* and ALOX12 inh -1.6%.
Screening COc1ccc(C2c3c(n(C)c4ccccc34)C(=O)N2CC(=O)Nc2cccc(F)c2)cc1 (stereo not drawn) returned DT40 TDP1 CPT inconclusive, TDP1 cell noCPT inconclusive and ALOX12 inh -12.6%.
For COCc1ccc2c(c1)c(OC(C)(C)C(=O)N1CC(O)C1)nn2CCC(C)C the results were ALOX12 inh 12.5%[176 µM].

Bioassay records deposited in PubChem by National Center for Advancing Translational Sciences (NCATS).
